Measured values reported in PubChem BioAssay AID567 (The Scripps Research Institute Molecular Screening Center, 2006).
The campaign covered roughly 65,000 compounds. About 370 (0.57%) were called active. This is one part of a sample in which actives are shown more often than they occur.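 How the source made its calls: active means activation above the screen-wide mean activation plus 3 SD (cut at about 19% in these data); inactive means the rest.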

Each molecule was assayed against 5-hydroxytryptamine receptor 1A (Homo sapiens) (UniProt P08908) (assay: human 5-HT1a receptor agonists, primary screen, cell-based, CHO, Ga15 NFAT-bla reporter (AID 567;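 further: 0% = DMSO wells and 100% = 5-CT at EC100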)). Details: CHO 5-HT1a Ga15 NFAT-bla reporter, FRET ratio; at 10 µM; stronger effect = higher value; 0% basal, 100% maximal reference agonist.
5-hydroxytryptamine receptor 1A (Homo sapiens), sequence (P08908 whole entry, looked up): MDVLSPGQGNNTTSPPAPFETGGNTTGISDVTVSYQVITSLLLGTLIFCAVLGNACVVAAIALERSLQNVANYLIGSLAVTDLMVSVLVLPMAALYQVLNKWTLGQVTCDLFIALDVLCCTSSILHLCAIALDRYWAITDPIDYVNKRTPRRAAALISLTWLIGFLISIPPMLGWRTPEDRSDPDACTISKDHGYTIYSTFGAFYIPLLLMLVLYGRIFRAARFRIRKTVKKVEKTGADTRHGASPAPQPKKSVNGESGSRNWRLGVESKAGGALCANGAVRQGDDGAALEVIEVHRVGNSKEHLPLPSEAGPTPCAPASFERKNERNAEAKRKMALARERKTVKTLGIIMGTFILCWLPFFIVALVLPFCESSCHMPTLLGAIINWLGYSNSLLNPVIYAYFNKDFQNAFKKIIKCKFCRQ

activation, active:
O=C(Nc1ccc(Cl)cn1)c1cnn2cccnc12 193%
COC(=O)c1ccc2c(=O)n(CC3CCCO3)c(=S)[nH]c2c1 (centres undefined) 66.3%

activation, inactive:
CCOC(=O)N1CCC(NC(=O)C(C)n2c3ccccc3c3cnn(C)c(=O)c32)CC1 (centres undefined) -1.53%
O=C(c1ccc(S(=O)(=O)N2CCOCC2)cc1)N1CCN(c2ccccc2)CC1 -2.91%
Cc1ccc(C(C)C)c(OCc2nnc(SCC(=O)Nc3nccs3)n2C)c1 -0.25%
C=C(Br)Cn1c(CCCC)nc2ccccc21 0.52%
Cc1onc(-c2ccccc2)c1C(=O)Nc1ccccc1C#N -0.43%
CCOc1ccc(NC(=O)Nc2cc(C)ccc2OC)cc1 -4.41%
O=C(CCn1c(=S)[nH]c2ccccc2c1=O)NCCCN1CCCC1=O -0.9%
CCn1c(SCC(=O)Nc2cc(C)ccc2C)nnc1-c1cnccn1 -3.82%
O=C(NC1CCCCC1)c1ccc2c(=O)n(CC3CCCO3)c(=O)[nH]c2c1 (centres undefined) -3.15%
COc1ccc(Cn2c(=O)sc3ccccc32)cc1OC 1.04%
CCn1c(CNC(=O)c2ccc(OC)c(OC)c2)nnc1SCC(=O)Nc1ccccc1 1.92%
COC(=O)C1=CN(C)C=C(C(=O)OC)C1c1ccc(Cl)cc1Cl 13.7%
CCOc1ccc2[nH]c(=O)c(C(c3nnnn3CCOC)N3CCOCC3)cc2c1 (centres undefined) -1.3%
Cc1ccc(C(=O)N(CN2CCCC2=O)c2ccc(F)cc2)cc1 -4.03%
O=C(CSc1nnc(-c2ccco2)o1)NCC(=O)c1ccccc1 0.23%
O=C(Nc1ccccc1N1CCN(c2ccccc2)CC1)c1cccc(F)c1 3.42%
O=C(NC1CC2CCCC(C1)N2C(=O)N1CCCCC1)C1CCCCC1 (centres undefined) 2.68%
O=C(CN1C2CCC1CC(NC(=O)C1CC1)C2)NCc1ccccc1 (centres undefined) 0.81%
CNC(=O)CSc1nnc(CCc2ccccc2)n1-c1ccccc1 0.04%
Cc1cc(C)c(NC(=O)CS(=O)CC(=O)Nc2cccnc2)c(C)c1 (centres undefined) 0.42%
Cc1noc(C)c1COC(=O)Cn1c(C)nc2ccccc21 -2.62%
O=C(Cn1cnc2c(nnn2Cc2ccc(F)cc2)c1=O)NCc1ccc2c(c1)OCO2 -1.47%
Cc1ccc(S(=O)(=O)C(C#N)c2nc3ccccc3nc2N2CCCC2)cc1C (centres undefined) 1.05%
CCOC(=O)CSc1nnc(-c2ccncc2)o1 -4.83%
COC(=O)c1ccc(Oc2nc(Nc3ccc(F)cc3)nc(N3CCCC3)n2)cc1 0.02%
COc1ccc(C(C(O)C(=O)c2c[nH]c3ccccc23)N2CCN(c3ccccc3)CC2)cc1 (centres undefined) -3.45%
Cc1ccc(CNC(=O)CN2CCN(Cc3ccc(Cl)cc3)C2=O)cc1 0.67%
CCCCOc1ccc(Cl)cc1CSc1nncn1N -1.4%
O=C(c1ccc(-n2cnnn2)cc1)N1CCN(C(c2ccccc2)c2ccccc2)CC1 -2.96%
CCCc1nc(-c2ccccc2O)n(-c2ccccc2)n1 -3.29%
CCn1c(SCC(=O)Nc2nccs2)nnc1-c1ccncc1 -0.84%
O=C(CSC1=NCCS1)Nc1nc(-c2ccccc2)cs1 -0.71%
